An excerpt weighted towards active compounds, which were near 4.2% of everything screened.
MITF TRPM1 HTS – activators of MITF-driven TRPM1 promoter reporter, primary screen, cell-based, SK-MEL-5, luciferase, single point | 0.75% of 300,000 active | activation, % at 12.5 µM | SK-MEL-5 TRPM1-promoter luciferase, 24 h; % of positive control, neutral wells = 0 | AID 588334, 2011;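 active means mean activation of at least 80% with every replicate also reaching 80%; inconclusive means mean reaches 80% but some replicate falls short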
esBAF inh – Bmi1 luciferase reporter increase in mESCs, primary screen, esBAF inhibitor project, mouse ES cells, Bmi1 luciferase knock-in, single point | AID 602393, 2012 | reporter increase, % at 12.5 µM | 2% of 350,000 active | 24 h; 100% = twice the neutral-well signal; in the data active means activation above about 40%; inconclusive means no clear call, values can overlap the other calls;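 further: a rise in the Bmi1 reporter signal indicates esBAF inhibition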
Wnt act – Wnt/beta-catenin pathway activators, primary screen, cell-based, plate reader, single point; activation, % at 9.35 µM; 1.2% of 300,000 active; Wnt/beta-catenin reporter cell assay, activator; in the data active means activation above about 30%, passing the limit was not always enough; inconclusive means no clear call, values can overlap the other calls
AHR act – AHR activators, primary screen, cell-based, luminescence, luciferase reporter, human | AHR-responsive luciferase reporter cells | 2.5% of 320,000 active | activation, % at 5 µM | AID 2796, 2010 | Aryl hydrocarbon receptor (Homo sapiens), P35869; in the data active means activation above about 47%
Target sequence (P35869 whole entry, looked up): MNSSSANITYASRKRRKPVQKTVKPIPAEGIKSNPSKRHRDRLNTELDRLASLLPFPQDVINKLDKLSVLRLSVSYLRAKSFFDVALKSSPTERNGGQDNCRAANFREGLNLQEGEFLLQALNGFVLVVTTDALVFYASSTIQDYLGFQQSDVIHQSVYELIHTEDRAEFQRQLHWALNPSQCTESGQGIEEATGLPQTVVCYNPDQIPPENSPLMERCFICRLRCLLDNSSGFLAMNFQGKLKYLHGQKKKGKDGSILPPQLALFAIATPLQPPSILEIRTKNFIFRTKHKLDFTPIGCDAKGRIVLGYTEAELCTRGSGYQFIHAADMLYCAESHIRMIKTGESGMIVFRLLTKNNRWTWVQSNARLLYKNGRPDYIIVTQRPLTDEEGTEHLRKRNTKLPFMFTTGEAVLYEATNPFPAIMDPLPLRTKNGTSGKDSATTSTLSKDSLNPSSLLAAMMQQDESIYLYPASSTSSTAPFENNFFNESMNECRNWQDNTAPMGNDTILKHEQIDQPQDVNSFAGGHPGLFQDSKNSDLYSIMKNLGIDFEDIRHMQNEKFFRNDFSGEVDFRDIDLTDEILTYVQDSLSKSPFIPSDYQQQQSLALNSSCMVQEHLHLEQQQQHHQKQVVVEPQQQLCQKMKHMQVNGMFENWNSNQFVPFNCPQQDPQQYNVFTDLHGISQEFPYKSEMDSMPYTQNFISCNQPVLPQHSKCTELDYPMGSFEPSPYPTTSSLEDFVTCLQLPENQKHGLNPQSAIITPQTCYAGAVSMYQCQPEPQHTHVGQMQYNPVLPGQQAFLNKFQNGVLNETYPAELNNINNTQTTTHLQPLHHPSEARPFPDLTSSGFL
GAA850 FXN act – FXN promoter activators, primary screen, cell-based, luciferase luminescence, HEK293 lucGAA850; AID 540364, 2011; HEK293 lucGAA850 FXN promoter luciferase reporter, 24 h; percent of 10 µM SAHA response; activation, % at 6 µM; 0.56% of 360,000 active;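 active means activation above the average of all compounds screened plus 3 SD, cutoff fixed separately per campaign, cut at about 7.5% in these data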
AHR act confirm – AHR activators, confirmation, cell-based, luminescence, luciferase reporter, human; human cells, AHR-responsive luciferase reporter; 87% of 2,300 active; activation, % at 9 µM; shares compounds with AHR act; in the data active means activation above about 49%;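 further: HepG2 hepatoma cells carrying a DRE-driven firefly luciferase reporter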
PXR act counter – human PXR activators, counter-screen for AHR activator project, cell-based, luciferase luminescence; shares compounds with AHR act; cell-based PXR reporter; activation, % at 11.6 µM; 88% of 2,300 active; in the data active means activation above about 11%;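 further: human hepatoma DPX-2 cells expressing full-length human PXR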
Each line names hits and unclear results; the compound was inactive in the other large screens (follow-up assays come after a bar, where shown).

C[C@@H]1CN([C@H](C)CO)C(=O)c2cccc(N(C)C)c2O[C@@H]1CN(C)Cc1ccc(Oc2ccccc2)cc1	none (no result: MITF TRPM1 HTS, Wnt act, AHR act, GAA850 FXN act)
COc1ccc(C)cc1Nc1nc(-c2c[nH]c3ccccc23)cs1	AHR act 89.3 (no result: esBAF inh) | AHR act confirm 64.0 | PXR act counter 16.6
COc1cccc(NC(=O)Nc2cc(C)on2)c1	none
COc1ccc(OC)c(-c2csc(NC(=O)COC(=O)c3ccc(NC(=O)CC#N)cc3)n2)c1	AHR act 80.2 (no result: MITF TRPM1 HTS, Wnt act) | AHR act confirm inactive | PXR act counter inactive
COC(=O)[C@@H]1[C@@H](CO)[C@@H]2Cn3c(ccc(C4=CCCCC4)c3=O)[C@@H]2N1C(=O)C1CCC1	none (no result: MITF TRPM1 HTS, Wnt act, AHR act, GAA850 FXN act)
O=C(Cc1coc2ccc3ccccc3c12)Nc1nccs1	AHR act 79.3 (no result: esBAF inh) | AHR act confirm 92.7 | PXR act counter 21.9
Cc1cc(NCCCn2ccnc2)n2nc(-c3ccc(Cl)cc3)cc2n1	AHR act 134.5 (no result: esBAF inh) | AHR act confirm 110.1 | PXR act counter 17.9
Cn1c(NC(=O)c2cccc(C(F)(F)F)c2)cc(=O)n(C)c1=O	AHR act 135.8 | AHR act confirm 120.3 | PXR act counter 15.8
Cn1c(CNc2ccc(Cl)cc2)nc2ccccc21	esBAF inh inconclusive, AHR act 87.0 (no result: MITF TRPM1 HTS) | AHR act confirm 139.3 | PXR act counter 36.0
CSc1ccccc1OCc1cc(C(=O)NCCc2nc(C)cc(C)n2)no1	none (no result: AHR act)
O=C(/C=C/c1ccc(Cl)cc1Cl)NC(=S)Nc1ccc(CN2CCOCC2)cc1	AHR act 104.6 (no result: esBAF inh) | AHR act confirm inactive | PXR act counter 82.6
CN1CCN(c2ccc(NC(=O)c3sc4ccccc4c3Cl)cc2)CC1	AHR act 80.1 | AHR act confirm 48.5
CCN(CC)c1ccc2cc(C(C)=O)c(=O)oc2c1	none (no result: esBAF inh)
C=CCNc1nc(=S)[nH]c2cc(OC)c(OC)cc12	AHR act 104.3 (no result: esBAF inh) | AHR act confirm 74.7 | PXR act counter 13.1
C[C@@H]1CN([C@@H](C)CO)C(=O)c2cccc(NS(C)(=O)=O)c2O[C@@H]1CN(C)Cc1ccc2c(c1)OCO2	none (no result: MITF TRPM1 HTS, Wnt act, AHR act, GAA850 FXN act)
COc1ccc(OC)c2sc(NC(=O)C3=COCCO3)nc12	AHR act 97.9 | AHR act confirm 88.2 | PXR act counter inactive
Nc1ccc2c(c1)Cc1cc(N)c(Br)cc1-2	none (no result: esBAF inh, AHR act)
NC(=S)N/N=C/c1ccc(-c2ccccc2)o1	AHR act 92.5 (no result: esBAF inh) | AHR act confirm inactive | PXR act counter 20.7
C[C@H](CO)N1C[C@H](C)[C@H](CN(C)S(=O)(=O)c2ccc(Cl)cc2)Oc2ccc(NC(=O)CCN3CCOCC3)cc2CC1=O	none (no result: MITF TRPM1 HTS, Wnt act, AHR act, GAA850 FXN act)
CCCNC(=O)C[C@@H]1CC[C@@H]2[C@@H](COc3ccc(NC(=O)Nc4ccccc4)cc3C(=O)N2C)O1	none (no result: MITF TRPM1 HTS, Wnt act, AHR act, GAA850 FXN act)
O=C(CN1CCOCC1)NCC[C@H]1CC[C@@H](NS(=O)(=O)c2ccc(Cl)cc2)[C@@H](CO)O1	none (no result: MITF TRPM1 HTS, Wnt act, AHR act, GAA850 FXN act)
Cc1cc(C(=O)CSc2ccc(F)cc2)cc(C)c1OC(=S)N(C)C	none
CCn1c(SCC#N)nc2ccccc2c1=O	none (no result: esBAF inh)
O=S(=O)(c1cccc(F)c1)N1CC[C@@H]2[C@@H](CO)Nc3ccc(-c4cccc(F)c4)cc3[C@@H]21	none (no result: MITF TRPM1 HTS, Wnt act, AHR act, GAA850 FXN act)
CC(C)CC#Cc1cnc2c(c1)C(=O)N([C@@H](C)CO)C[C@@H](C)[C@H](CN(C)C(=O)CCN1CCCCC1)O2	none (no result: MITF TRPM1 HTS, Wnt act, AHR act, GAA850 FXN act)
COc1cc(NC(=O)c2ccc(F)cc2)c(OC)cc1Cl	AHR act 86.4 (no result: esBAF inh) | AHR act confirm 102.7 | PXR act counter 20.2
OCCNc1nc(-c2ccccc2)nc2c1oc1ccccc12	AHR act 104 | AHR act confirm 96 | PXR act counter 26
COc1cc(NC(=O)c2cc(C3CC3)on2)c(OC)cc1Cl	AHR act 94.7 | AHR act confirm 109.8 | PXR act counter 14.1
NNC(=O)c1ccc2nc(-c3ccc(Br)cc3)cn2c1	MITF TRPM1 HTS 92.8, AHR act 99.8 (no result: esBAF inh) | AHR act confirm 49.9 | PXR act counter 21.3
Cc1ccc(-c2cc(-c3cccc(F)c3)n[nH]2)c(O)c1	esBAF inh 55.7, AHR act 126.0 (no result: Wnt act) | AHR act confirm 141.8 | PXR act counter 15.9
CCC(=O)N(C)C[C@@H]1Oc2ncc(-c3ccc(C)cc3)cc2C(=O)N([C@H](C)CO)C[C@@H]1C	none (no result: MITF TRPM1 HTS, Wnt act, AHR act, GAA850 FXN act)
CCn1c(C)cc(/C=C2/NC(=O)N(Cc3ccccc3F)C2=O)c1C	AHR act 83.6 | AHR act confirm 58.9 | PXR act counter 162.3
O=C(NNC(=O)c1cc2cc3ccccc3nc2s1)c1ccc(F)cc1	AHR act 91.4 (no result: MITF TRPM1 HTS) | AHR act confirm inactive | PXR act counter 12.0
O=C(Nc1ccc2nc(-c3ccc(Br)o3)[nH]c2c1)c1cccs1	esBAF inh 49 (no result: Wnt act)
Cc1nc2c(-c3ccccc3)c(C)nn2c(N)c1-c1ccccc1	MITF TRPM1 HTS 86 (no result: esBAF inh, Wnt act)
COc1ccc(S(=O)(=O)Nc2cccc3c2O[C@@H](CN(C)C(=O)Nc2ccc(C(F)(F)F)cc2)[C@@H](C)CN([C@H](C)CO)C3=O)cc1	none (no result: MITF TRPM1 HTS, Wnt act, AHR act, GAA850 FXN act)
COc1ccc(Cl)cc1C(=O)NNC(=O)c1[nH]c(C)c(C(C)=O)c1C	AHR act 81.1 (no result: esBAF inh) | AHR act confirm 96.3 | PXR act counter 49.8
Cc1ccc2c(c1)C(c1ccncc1)=NNC(c1ccccc1)=N2	none
CC(=O)c1cnc2cc(-c3cccc(Br)c3)nn2c1C	esBAF inh 50.2
O=C(NNC(=O)C1CC1)c1cc2cc3ccccc3nc2s1	AHR act 109.8 (no result: esBAF inh) | AHR act confirm 72.1 | PXR act counter 12.1
CO[C@H]1CN(C)C(=O)c2cc(NS(=O)(=O)c3ccc(Oc4ccccc4)cc3)ccc2OC[C@H](C)NC[C@H]1C	none (no result: MITF TRPM1 HTS, Wnt act, AHR act, GAA850 FXN act)
Cc1ccccc1Nc1nc(-c2sc(NC(=O)c3ccccc3)nc2C)cs1	AHR act 62 (no result: MITF TRPM1 HTS, esBAF inh, Wnt act, GAA850 FXN act)
O=C(Nc1nc2ccccc2s1)c1cccc(N2C(=O)CCC2=O)c1	esBAF inh inconclusive
C[C@@H]1CN([C@@H](C)CO)C(=O)c2cc(NS(C)(=O)=O)ccc2O[C@H]1CN(C)Cc1ccc(-c2ccccc2)cc1	none (no result: MITF TRPM1 HTS, Wnt act, AHR act, GAA850 FXN act)
C[C@@H]1CN([C@H](C)CO)C(=O)c2cccc(NC(=O)c3ccncc3)c2O[C@H]1CN(C)C(=O)Nc1ccc2c(c1)OCO2	none (no result: MITF TRPM1 HTS, Wnt act, AHR act, GAA850 FXN act)
NC(=S)N/N=C\c1ccc(-c2cccc(Cl)c2Cl)o1	AHR act 106.9 (no result: Wnt act) | AHR act confirm 110.0 | PXR act counter 25.8
O=C(Nc1nccs1)C1Cc2ccccc2CN1S(=O)(=O)c1ccc(F)cc1 (stereo unspecified)	AHR act 64 (no result: MITF TRPM1 HTS, Wnt act)
O=C(Nc1ccc(F)cc1)C1CCCN(c2cnccn2)C1 (stereo unspecified)	none
O=[N+]([O-])c1ccc2c(c1N1CCCCC1)=NC1(CCCCC1)[N+]=2[O-]	none (no result: MITF TRPM1 HTS)
Cc1cc(N/N=C/c2ccccc2O)nc(-c2ccccc2O)n1	AHR act 118.6 (no result: esBAF inh) | AHR act confirm inactive | PXR act counter inactive
Nc1ccc(N=Nc2ccccc2)c2cccnc12	esBAF inh inconclusive, AHR act 94.3 | AHR act confirm 83.9 | PXR act counter 11.8
Clc1ccc(-c2cn3cc(Cl)ccc3n2)cc1	AHR act 87.5 (no result: esBAF inh) | AHR act confirm 123.9 | PXR act counter 19.2
COc1ccc(Cc2nnc(NC(=O)C(C)C)s2)cc1	none (no result: MITF TRPM1 HTS)
COc1cc(OC)cc(C(=O)NNc2nc3cc4c(cc3s2)OCO4)c1	none (no result: MITF TRPM1 HTS)
CC(=O)NNc1nc2ccccc2s1	none (no result: Wnt act)
Cc1cccc(C(=O)Nc2nc3ccc(S(C)(=O)=O)cc3s2)c1	esBAF inh 46 (no result: MITF TRPM1 HTS, AHR act)

Source: PubChem
